The results in this text go back to PubChem BioAssay.

The source made the active and inactive calls. Unless noted, the rule behind the calls is not given here.

Tested on in one test: not listed separately
The test can be described thus: HepG2 cytotoxicity, primary screen, cytotoxicity control for P. falciparum antimalarial project, cell-based, ATP luminescence (AID 2303;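 active = inhibition above 50%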;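 note: 0% = DMSO wells and 100% = digitonin-killed cells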). The settings on record: HepG2 viability, 24-48 h, at 10 µM, active compounds read high.
As for `Cc1ccc2[nH]c(C)c(Br)c(=O)c2c1`, the inhibition was -4% (inactive).

Take `NC(=O)c1cccc(CNCc2ccc(-c3cccc(-c4nc5ccccc5[nH]4)c3)cc2)c1`: the inhibition was 29% (inactive).

In the case of `O=C(Nc1cc2cc(-c3ccc(CN4CCCCC4)cc3)ccc2n2cnnc12)NC1CCCC1`, the inhibition was 78% (active).

In the case of `CN1CCC(NCc2ccc(-c3ccc(Cl)cc3)cc2)CC1`, the inhibition is 50% (active).

On to `CCCNc1ccc2nccc(CCN3CCC(NCc4ccc5c(n4)NC(=O)CS5)CC3)c2n1`, for which the inhibition is 24% (inactive).

For `COc1cc2c(C3CCN(CC4CCN(C(=O)/C=C/c5ccc(Cl)c(Cl)c5)CC4)CC3)c[nH]c2cn1`, the inhibition is 27% (inactive).

`COc1cccc(CNC[C@@H](O)[C@H](Cc2ccccc2)NC(=O)c2cc(NC(C)C)cc(N3CCCCS3(=O)=O)c2)c1`: the inhibition is 1% (inactive).

On to `COc1ccc(NC(=O)/C=C/c2ccccc2Cl)cc1OCCN1CCC(N2CCCC2)CC1`, for which the inhibition is 22% (inactive).

Turning to `Clc1ncnc2scc(-c3ccc(Br)cc3)c12`, the inhibition was -3% (inactive).

Turning to `Cc1cccc(Nc2nc(C)cc(N3CCCN(CC4CCCCC4)CC3)n2)c1`, the inhibition is 20% (inactive).

`O=C(Nc1ccc2c(c1)OCO2)c1cc(-c2cccnc2)cnc1NCc1ccc2c(c1)OCO2`: the inhibition is 2% (inactive).

As for `Cc1ccnc(NC(c2cccc(Cl)c2Cl)c2ccc3cccnc3c2O)c1` (stereo not given), the inhibition is 46% (inactive).

On to `O=C(Nc1cccc(CN2CCCN(Cc3ccc(O)cc3)CC2)c1)c1cc(F)cc(F)c1`, for which the inhibition is 15% (inactive).

On to `NC1=NC(c2ccccc2)(c2ccccc2)C(=O)N1Cc1ccc(-c2cccnc2)cc1`, for which the inhibition is 15% (inactive).

In the case of `CN1CCN(c2cccc(Nc3nccc(NCC(O)c4ccccc4)n3)c2)CC1` (stereo not given), the inhibition is 30% (inactive).

On to `CCC(C)(C)c1ccc(N2C(N)=NC(N)=NC2(C)C)cc1`, for which the inhibition was 40% (inactive).

With `CC(CNC(=O)C(c1cc2ccccc2o1)N1CCN(C(c2ccccc2)c2ccccc2)CC1)c1ccccc1` (stereo not given), the inhibition is 2% (inactive).

`Cn1cnc(CCNC(=O)c2ccc(-c3ccc(-c4nc5ccc(C(F)(F)F)cc5[nH]4)s3)cc2)c1`: the inhibition is 75% (active).

`CN1CCN(c2cc(-c3cccnc3)nc(-c3ccncc3)n2)CC1`: the inhibition is 11% (inactive).

As to `COc1ccc2nccc([C@@H](O)CN3CC[C@H](NCc4ccc5c(n4)NC(=O)CS5)[C@H](F)C3)c2c1`, the inhibition is 5% (inactive).

With `c1ccc(-c2cc(NCCNc3cc(-c4ccccc4)nc4ccccc34)c3ccccc3n2)cc1`, the inhibition is -2% (inactive).

`NC1=NC2(CCCCC2)N(OCC2CCCCC2)C(N)=N1`: the inhibition was 70% (active).

As for `O=C(Nc1ccc(OC2CCN(Cc3ccc(F)cc3)CC2)c(Cl)c1)c1ccoc1`, the inhibition is -2% (inactive).

Take `O=S(=O)(Nc1cccc(CCN2CCC(N3CCCCC3)CC2)c1)c1cccc(C(F)(F)F)c1`: the inhibition is 25% (inactive).

Consider `Cc1c(C(=O)N2CCCC(C(F)(F)F)C2)sc2cccc(F)c12` (stereo not given), for which the inhibition was -4% (inactive).

Take `CC(C)[C@H](NC(=O)c1ccc(O)c(-c2ccc(Cl)c(Cl)c2)c1)C(=O)NC1CCCCCC1`: the inhibition was -4% (inactive).

With `Cc1ccc(NC(=O)c2ccc3ncccc3c2)cc1OC1CCN(Cc2ccco2)C1` (stereo not given), the inhibition is 9% (inactive).

For the compound `CCCCCN1CCCC(CNS(=O)(=O)c2ccc(C(=O)Nc3ccc(C(F)(F)F)cc3)cc2)C1` (stereo not given), the inhibition was 51% (active).

For `Cn1cncc1C(=O)Nc1cccc(-c2ccc(-c3nc4ccccc4[nH]3)s2)c1`, the inhibition was -3% (inactive).

`CCCCOc1ccc(N2C(N)=NC(N)=NC2(C)C)cc1`: the inhibition is 16% (inactive).

Consider `COc1ccc(NC(=O)Nc2cccc(-c3cccc(-c4nc5c(C)cccc5[nH]4)c3)c2)cc1`, for which the inhibition is -1% (inactive).

As for `O=C(Nc1cccc(-c2ccc(-c3nc4ccc(C(F)(F)F)cc4[nH]3)s2)c1)c1cnc[nH]1`, the inhibition is 55% (active).

Turning to `COc1cccc2cc(C(=O)N[C@@H](CC(C)C)C(=O)N[C@H](/C=N/N3C(=O)CN(Cc4ccccc4)C3=O)CCc3ccccc3)oc12`, the inhibition is 14% (inactive).

`CCOc1ccc(-c2nc(NC(=O)Cc3cccc(OC)c3)sc2C)cc1`: the inhibition is 15% (inactive).

`Cc1ccc(C2CC(c3cccs3)=NN2C(=O)c2ccc(Br)o2)cc1` (stereo not given): the inhibition was 11% (inactive).

Regarding `CNc1ccc(CNCc2ccc(-c3ccc(-c4nc5ccc(C(F)(F)F)cc5[nH]4)s3)cc2)cc1`, the inhibition was 44% (inactive).

Regarding `Cc1ccc([N+](=O)[O-])cc1NC(=O)N(CC(O)c1ccccc1)C1CCCCC1` (stereo not given), the inhibition was 11% (inactive).

With `COc1ccc(CCN(C)CCOc2ccc(NC(=O)c3cc(SC)cc4c(=O)c5ccccc5[nH]c34)cc2)cc1OC`, the inhibition is 7% (inactive).

For `CC(C)C(C(=O)Nc1ccc(S(=O)(=O)N(C)C)cc1)c1ccc(Cl)cc1` (stereo not given), the inhibition was 27% (inactive).

As for `NC(=O)c1ccc(C(=O)Nc2cccc(-c3ccc(-c4nc5ccc(C(F)(F)F)cc5[nH]4)cc3)c2)cc1`, the inhibition is 35% (inactive).

The target in the next test is L-lactate dehydrogenase (Plasmodium falciparum (isolate CDC / Honduras)) (UniProt Q27743). The test is described as follows: PfLDH activity inhibition – cell lysate, 3D7 strain, counter-screen for P. falciparum growth inhibition project (AID 2304).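 Note: 0% = vehicle and 100% = reference inhibitor.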 The settings on record: P. falciparum 3D7 crude extract, LDH APAD/NBT absorbance; at 2 µM; active compounds read high.
L-lactate dehydrogenase (Plasmodium falciparum (isolate CDC / Honduras)), sequence (Q27743 whole entry, looked up): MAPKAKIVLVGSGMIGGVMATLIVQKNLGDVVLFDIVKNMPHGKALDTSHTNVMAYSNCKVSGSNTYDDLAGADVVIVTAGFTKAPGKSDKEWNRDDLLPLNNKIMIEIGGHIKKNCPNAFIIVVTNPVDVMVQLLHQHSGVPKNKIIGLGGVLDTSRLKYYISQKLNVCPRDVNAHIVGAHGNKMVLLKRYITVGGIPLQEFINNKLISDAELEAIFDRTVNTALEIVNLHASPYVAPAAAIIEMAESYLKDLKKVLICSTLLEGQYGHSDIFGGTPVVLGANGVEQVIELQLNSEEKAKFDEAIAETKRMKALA
For `Cc1ccc2[nH]c(C)c(Br)c(=O)c2c1`, the inhibition was -5% (inactive).

In the case of `NC(=O)c1cccc(CNCc2ccc(-c3cccc(-c4nc5ccccc5[nH]4)c3)cc2)c1`, the inhibition was 3% (inactive).

`O=C(Nc1cc2cc(-c3ccc(CN4CCCCC4)cc3)ccc2n2cnnc12)NC1CCCC1`: the inhibition is -4% (inactive).

Consider `CN1CCC(NCc2ccc(-c3ccc(Cl)cc3)cc2)CC1`, for which the inhibition was 6% (inactive).

`CCCNc1ccc2nccc(CCN3CCC(NCc4ccc5c(n4)NC(=O)CS5)CC3)c2n1`: the inhibition was -1% (inactive).

On to `COc1cc2c(C3CCN(CC4CCN(C(=O)/C=C/c5ccc(Cl)c(Cl)c5)CC4)CC3)c[nH]c2cn1`, for which the inhibition was -1% (inactive).

For the compound `COc1cccc(CNC[C@@H](O)[C@H](Cc2ccccc2)NC(=O)c2cc(NC(C)C)cc(N3CCCCS3(=O)=O)c2)c1`, the inhibition is 1% (inactive).

Take `COc1ccc(NC(=O)/C=C/c2ccccc2Cl)cc1OCCN1CCC(N2CCCC2)CC1`: the inhibition is -1% (inactive).

With `Clc1ncnc2scc(-c3ccc(Br)cc3)c12`, the inhibition is -2% (inactive).

Regarding `Cc1cccc(Nc2nc(C)cc(N3CCCN(CC4CCCCC4)CC3)n2)c1`, the inhibition was -2% (inactive).

For the compound `O=C(Nc1ccc2c(c1)OCO2)c1cc(-c2cccnc2)cnc1NCc1ccc2c(c1)OCO2`, the inhibition was 2% (inactive).

For the compound `Cc1ccnc(NC(c2cccc(Cl)c2Cl)c2ccc3cccnc3c2O)c1` (stereo not given), the inhibition was 7% (inactive).

In the case of `O=C(Nc1cccc(CN2CCCN(Cc3ccc(O)cc3)CC2)c1)c1cc(F)cc(F)c1`, the inhibition was 0% (inactive).

For the compound `NC1=NC(c2ccccc2)(c2ccccc2)C(=O)N1Cc1ccc(-c2cccnc2)cc1`, the inhibition was 5% (inactive).

As for `CN1CCN(c2cccc(Nc3nccc(NCC(O)c4ccccc4)n3)c2)CC1` (stereo not given), the inhibition is -2% (inactive).

Turning to `CCC(C)(C)c1ccc(N2C(N)=NC(N)=NC2(C)C)cc1`, the inhibition was -1% (inactive).

On to `CC(CNC(=O)C(c1cc2ccccc2o1)N1CCN(C(c2ccccc2)c2ccccc2)CC1)c1ccccc1` (stereo not given), for which the inhibition is -5% (inactive).

Regarding `Cn1cnc(CCNC(=O)c2ccc(-c3ccc(-c4nc5ccc(C(F)(F)F)cc5[nH]4)s3)cc2)c1`, the inhibition is -2% (inactive).

For `CN1CCN(c2cc(-c3cccnc3)nc(-c3ccncc3)n2)CC1`, the inhibition is 1% (inactive).

As for `COc1ccc2nccc([C@@H](O)CN3CC[C@H](NCc4ccc5c(n4)NC(=O)CS5)[C@H](F)C3)c2c1`, the inhibition is 0% (inactive).

On to `c1ccc(-c2cc(NCCNc3cc(-c4ccccc4)nc4ccccc34)c3ccccc3n2)cc1`, for which the inhibition was 0% (inactive).

As to `NC1=NC2(CCCCC2)N(OCC2CCCCC2)C(N)=N1`, the inhibition is 0% (inactive).

`O=C(Nc1ccc(OC2CCN(Cc3ccc(F)cc3)CC2)c(Cl)c1)c1ccoc1`: the inhibition is 2% (inactive).

As to `O=S(=O)(Nc1cccc(CCN2CCC(N3CCCCC3)CC2)c1)c1cccc(C(F)(F)F)c1`, the inhibition was -1% (inactive).

In the case of `Cc1c(C(=O)N2CCCC(C(F)(F)F)C2)sc2cccc(F)c12` (stereo not given), the inhibition was 1% (inactive).

`CC(C)[C@H](NC(=O)c1ccc(O)c(-c2ccc(Cl)c(Cl)c2)c1)C(=O)NC1CCCCCC1`: the inhibition is -2% (inactive).

`Cc1ccc(NC(=O)c2ccc3ncccc3c2)cc1OC1CCN(Cc2ccco2)C1` (stereo not given): the inhibition is 2% (inactive).

Regarding `CCCCCN1CCCC(CNS(=O)(=O)c2ccc(C(=O)Nc3ccc(C(F)(F)F)cc3)cc2)C1` (stereo not given), the inhibition was -2% (inactive).

With `Cn1cncc1C(=O)Nc1cccc(-c2ccc(-c3nc4ccccc4[nH]3)s2)c1`, the inhibition was -3% (inactive).

For `CCCCOc1ccc(N2C(N)=NC(N)=NC2(C)C)cc1`, the inhibition is 6% (inactive).

Take `COc1ccc(NC(=O)Nc2cccc(-c3cccc(-c4nc5c(C)cccc5[nH]4)c3)c2)cc1`: the inhibition was 2% (inactive).

For `O=C(Nc1cccc(-c2ccc(-c3nc4ccc(C(F)(F)F)cc4[nH]3)s2)c1)c1cnc[nH]1`, the inhibition is -3% (inactive).

For `COc1cccc2cc(C(=O)N[C@@H](CC(C)C)C(=O)N[C@H](/C=N/N3C(=O)CN(Cc4ccccc4)C3=O)CCc3ccccc3)oc12`, the inhibition was -1% (inactive).

Consider `CCOc1ccc(-c2nc(NC(=O)Cc3cccc(OC)c3)sc2C)cc1`, for which the inhibition is 3% (inactive).

Consider `Cc1ccc(C2CC(c3cccs3)=NN2C(=O)c2ccc(Br)o2)cc1` (stereo not given), for which the inhibition is 0% (inactive).

Consider `CNc1ccc(CNCc2ccc(-c3ccc(-c4nc5ccc(C(F)(F)F)cc5[nH]4)s3)cc2)cc1`, for which the inhibition was -2% (inactive).

As for `Cc1ccc([N+](=O)[O-])cc1NC(=O)N(CC(O)c1ccccc1)C1CCCCC1` (stereo not given), the inhibition is 6% (inactive).

Turning to `COc1ccc(CCN(C)CCOc2ccc(NC(=O)c3cc(SC)cc4c(=O)c5ccccc5[nH]c34)cc2)cc1OC`, the inhibition is 0% (inactive).

For the compound `CC(C)C(C(=O)Nc1ccc(S(=O)(=O)N(C)C)cc1)c1ccc(Cl)cc1` (stereo not given), the inhibition is -2% (inactive).

As for `NC(=O)c1ccc(C(=O)Nc2cccc(-c3ccc(-c4nc5ccc(C(F)(F)F)cc5[nH]4)cc3)c2)cc1`, the inhibition was -1% (inactive).

Broadly, the inhibition is the relative decrease from the control value, in per cent.
